We go through 43 compounds from the supplement of paper PMC4962491.

± gives the standard deviation of the averaged measurements. The full ranking holds about 1,600 compounds; the median of “mitochondrial oxygen consumption rate normalised to cell number, Z score over the library” is about 0.065, and the lowest 2% start at about -2.2. What follows is part of a selection rich in the lowest values, with near analogues and random picks from the rest.

This test deals with FaDu. Kind of test: mitochondrial oxygen consumption rate normalised to cell number, Z score over the library; higher = higher oxygen consumption (negative = OCR reduction). The settings on record: treatment time 24 h; assay medium: 5 mM galactose, 5 mM pyruvate, 4 mM glutamine; 10 µM. The protocol: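 Primary screen: FaDu cells were incubated 24 h with Pharmakon 1600 / TDI oncology set compounds at 2 or 10 uM. Mitochondrial-specific OCR (basal minus 2 uM antimycin A) was measured on a Seahorse XF96 in assay medium with 5 mM galactose, 5 mM pyruvate and 4 mM glutamine, then corrected for Hoechst cell number and expressed as a Z score […]. Compounds that cut cell number by >66% were excluded. Two repeats.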
Turning to `Oc1ccc2ccccc2c1` [beta-NAPHTHOL], the “mitochondrial oxygen consumption rate normalised” value turned out to be 0.778 ± 0.095.

`C/C=C(/C)C(=O)O[C@H]1[C@H](OC(C)=O)[C@@]2(CO)C(CC1(C)C)C1=CCC3[C@@]4(C)CCC(O[C@@H]5O[C@H](C(=O)O)[C@@H](O[C@@H]6O[C@H](CO)[C@@H](O)[C@H](O)[C@H]6O)[C@H](O)[C@H]5O[C@@H]5O[C@H](CO)[C@@H](O)[C@H](O)[C@H]5O)[C@](C)(CO)C4CC[C@@]3(C)[C@]1(C)C[C@H]2O.C/C=C(\C)C(=O)O[C@H]1[C@H](OC(C)=O)[C@@]2(CO)C(CC1(C)C)C1=CCC3[C@@]4(C)CCC(O[C@@H]5O[C@H](C(=O)O)[C@@H](O[C@@H]6O[C@H](CO)[C@@H](O)[C@H](O)[C@H]6O)[C@H](O)[C@H]5O[C@@H]5O[C@H](CO)[C@@H](O)[C@H](O)[C@H]5O)[C@](C)(CO)C4CC[C@@]3(C)[C@]1(C)C[C@H]2O` (stereo partly drawn): the “mitochondrial oxygen consumption rate normalised” value amounted to 0.3 ± 0.096. For `N=C(N)NC(=N)NCCc1ccccc1` the value was -1.85 ± 0.1. In the case of `N=C(NCCCCCCNC(=N)NC(=N)Nc1ccc(Cl)cc1)NC(=N)Nc1ccc(Cl)cc1`, the “mitochondrial oxygen consumption rate normalised” value is -3.36 ± 0.16. Consider `CC(C)NC(=N)NC(=N)Nc1ccc(Cl)cc1`, for which the “mitochondrial oxygen consumption rate normalised” value is -0.293 ± 0.099. For `CN(C)c1cnccn1` the value was 0.284 ± 0.5; for `CC[C@H]1OC(=O)C[C@@H](O)[C@H](C)[C@@H](O[C@@H]2O[C@H](C)[C@@H](O)[C@H](N(C)C)[C@H]2O)[C@@H](CCN2C[C@H](C)C[C@H](C)C2)C[C@@H](C)C(=O)/C=C/C(C)=C/[C@@H]1CO[C@@H]1O[C@H](C)[C@@H](O)[C@@H](OC)[C@H]1OC`, 0.2667 ± 0.0014; for `CCCNC(C)C(=O)Nc1ccccc1C` (stereo not drawn), -0.507 ± 1.1. In the case of `CC(C)[C@H](N)C(=O)OCC(CO)OCn1cnc2c(=O)nc(N)[nH]c21` (stereo partly drawn), the “mitochondrial oxygen consumption rate normalised” value was found to be 1.37 ± 0.77. Consider `N#Cc1ccc2[nH]cc(CCCCN3CCN(c4ccc5oc(C(N)=O)cc5c4)CC3)c2c1`, for which the “mitochondrial oxygen consumption rate normalised” value is -0.383 ± 0.58. On to `CCN(CC)C(=O)N1CCN(C)CC1`, for which the “mitochondrial oxygen consumption rate normalised” value is 1.02 ± 0.63. Turning to `CCOCCOc1ccccc1C(N)=O`, the “mitochondrial oxygen consumption rate normalised” value was 1.14 ± 0.52. Consider `Cc1c2oc3c(C)ccc(C(=O)N[C@@H]4C(=O)N[C@H](C(C)C)C(=O)N5CCC[C@H]5C(=O)N(C)CC(=O)N(C)[C@@H](C(C)C)C(=O)O[C@@H]4C)c3nc-2c(C(=O)N[C@@H]2C(=O)N[C@H](C(C)C)C(=O)N3CCC[C@H]3C(=O)N(C)CC(=O)N(C)[C@@H](C(C)C)C(=O)O[C@@H]2C)c(N)c1=O`, for which the “mitochondrial oxygen consumption rate normalised” value is -4.48 ± 0.4. Then `CO[C@H]1C[C@H](O[C@@H]2/C(C)=C/C[C@@H]3C[C@@H](C[C@]4(CC[C@H](C)[C@@H](C5CCCCC5)O4)O3)OC(=O)[C@@H]3C=C(C)/C(=N/O)[C@H]4OC/C(=C\C=C\[C@@H]2C)[C@]43O)O[C@@H](C)[C@@H]1O`, with 0.0124 ± 0.37; and `CN(C)CCc1c[nH]c2ccc(C[C@H]3COC(=O)N3)cc12`, with 0.529 ± 0.45; and `CCC(=O)O[C@H](CC(=O)O)C[N+](C)(C)C`, with -0.676 ± 0.16.

Regarding `C[C@]12CCC(=O)C=C1CC[C@@H]1[C@@H]2[C@@H](O)C[C@@]2(C)[C@H]1CC[C@]2(O)C(=O)COP(=O)(O)O`, the “mitochondrial oxygen consumption rate normalised” value was 1.06 ± 0.71. On to `NCCc1cc[nH]n1`, for which the “mitochondrial oxygen consumption rate normalised” value is -0.155 ± 0.3. Then `CCCCCCOC(=O)NC(=N)c1ccc(NCc2nc3cc(C(=O)N(CCC(=O)OCC)c4ccccn4)ccc3n2C)cc1`, with 0.662 ± 0.54. For `Cc1ncc(COP(=O)([O-])[O-])c(CN(CCN(CC(=O)O)Cc2c(COP(=O)([O-])O)cnc(C)c2O)CC(=O)O)c1O.[Mn].[Na+].[Na+].[Na+]` the value was 0.342 ± 0.21. Then `CCCOc1ccc2[nH]c(NC(=O)OC)nc2c1`, with 0.108 ± 0.53; and `CCCCC(=O)O[C@]1(C(=O)CO)[C@@H](C)C[C@H]2[C@@H]3CCC4=CC(=O)C=C[C@]4(C)[C@@]3(F)[C@@H](O)C[C@@]21C`, with -0.0902 ± 0.67. Turning to `O=C1CN2Cc3c(ccc(Cl)c3Cl)N=C2N1`, the “mitochondrial oxygen consumption rate normalised” value came out at 1.01 ± 0.66.

As for `C[C@]12CC[C@@H]3c4ccc(O)cc4CC[C@H]3[C@@H]1CC[C@@H]2O`, the “mitochondrial oxygen consumption rate normalised” value was -0.551 ± 0.072. For `C[C@]12CC[C@@H]3c4ccc(O)cc4C[C@@H](CCCCCCCCC[S+]([O-])CCCC(F)(F)C(F)(F)F)[C@H]3[C@@H]1CC[C@@H]2O` (stereo partly drawn) the value was -2.25 ± 2.2; for `C[C@]12CC[C@@H]3c4ccc(O)cc4CC[C@H]3[C@@H]1C[C@@H](O)[C@@H]2O`, -0.347 ± 0.41; for `N=C(N)NS(=O)(=O)c1ccc(N)cc1`, -0.417 ± 0.81. In the case of `O=C[C@H](O)[C@@H](O)[C@H](O)CO`, the “mitochondrial oxygen consumption rate normalised” value is -0.552 ± 0.11. Consider `CC(C)(C)CC(C)(C)c1ccc(OCCOCC[N+](C)(C)Cc2ccccc2)cc1`, for which the “mitochondrial oxygen consumption rate normalised” value was -6.2 ± 0.063.

In the case of `Cc1cc(C(C)(C)CC(C)(C)C)ccc1OCCOCC[N+](C)(C)Cc1ccccc1`, the “mitochondrial oxygen consumption rate normalised” value is -5.95 ± 0.082. For `CO[C@H]1C[C@@H]2CC[C@@H](C)[C@@](O)(O2)C(=O)C(=O)N2CCCC[C@H]2C(=O)O[C@H]([C@H](C)C[C@@H]2CC[C@@H](OCCO)[C@H](OC)C2)CC(=O)[C@H](C)/C=C(\C)[C@@H](O)[C@@H](OC)C(=O)[C@H](C)C[C@H](C)/C=C/C=C/C=C/1C` the value was -1.07 ± 0.18; for `C(=C\c1ccccc1)/CN1CCN(C(c2ccccc2)c2ccccc2)CC1`, -0.167 ± 0.011. As to `COc1ccc2cc(CCC(C)=O)ccc2c1`, the “mitochondrial oxygen consumption rate normalised” value was found to be 0.808 ± 0.11. As for `O=C(Nc1ccccc1)c1ccccc1O`, the “mitochondrial oxygen consumption rate normalised” value was -0.209 ± 0.021. For `CC1CCCC(C)N1` (stereo not drawn) the value was -0.441 ± 0.17; for `O=C(CCCCCCCC(=O)NCCO)NCCO`, -0.567 ± 0.53. For `Cn1nnnc1SCC1=C(C(=O)O)N2C(=O)[C@@H](NC(=O)[C@H](O)c3ccccc3)[C@H]2SC1` the value was 0.376 ± 0.31; for `COCCCOc1ccnc(C[S+]([O-])c2nc3ccccc3[nH]2)c1C` (stereo not drawn), 0.0779 ± 0.21; for `CCN(CC)CCOC(=O)C(Cc1cccc2ccccc12)CC1CCCO1` (stereo not drawn), -0.531 ± 1.6.

In the case of `O=C(O)c1cc(O)c2c(c1)[C@H]([C@H]1c3cc(C(=O)O)cc(O)c3C(=O)c3c(O[C@@H]4O[C@H](CO)[C@@H](O)[C@H](O)[C@H]4O)cccc31)c1cccc(O[C@@H]3O[C@H](CO)[C@@H](O)[C@H](O)[C@H]3O)c1C2=O`, the “mitochondrial oxygen consumption rate normalised” value was 0.905 ± 0.018. For `COc1cccc2c1C(=O)c1c(O)c3c(c(O)c1C2=O)C[C@@](O)(C(=O)CO)C[C@@H]3O[C@H]1C[C@H](N)[C@@H](O)[C@H](C)O1` the value was -2.82 ± 0.22. For `CCCCC(=O)OCC(=O)[C@]1(O)Cc2c(O)c3c(c(O)c2[C@@H](O[C@H]2C[C@H](NC(=O)C(F)(F)F)[C@H](O)[C@H](C)O2)C1)C(=O)c1c(OC)cccc1C3=O` [valrubicin], the “mitochondrial oxygen consumption rate normalised” value was -0.0886 ± 0.77. `Cn1nnnc1SCC1=C(C(=O)O)N2C(=O)[C@@H](NC(=O)[C@H](OC=O)c3ccccc3)[C@H]2SC1`: the “mitochondrial oxygen consumption rate normalised” value is 0.0513 ± 0.34.
